Compounds without any hit were thinned out: in the full panel of roughly 79,000, 15% have a hit. Values without a mark were called inactive. No stated cut-off is given here; in the data, active means growth inhibition above about 70%; inactive means the rest.
Experiment: NCI Yeast Anticancer Drug Screen. Data for the cln2 rad14 strain (AID 165);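 further: 0% = growth equal to vehicle treated cultures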
Details: S. cerevisiae cln2 rad14 strain, at 50.0 µM, hits give high values
Description: Growth inhibition of yeast strains with defined genetic alterations is measured as a screen for potential anti-cancer activity. Selected strains with alterations in DNA damage repair or cell cycle control were exposed to compounds and growth inhibition was measured relative to vehicle treated controls. The strain used in this assay is cln2 rad14

Row | Compound | growth inhibition [%]
1 | CCCCCCCCCCCCCC/C=C\C(CC(=O)O)C(=O)O (stereo not given) | -32.6
2 | CN1CCCN(C(c2ccccc2)c2ccc(Br)cc2)CC1 (stereo not given) | 24.1
3 | C/C(=N\Nc1ccc([N+](=O)[O-])cc1[N+](=O)[O-])c1ccc(Br)cc1 | -12.8
4 | O=C(NCc1ccccc1)/C(=C/c1ccccc1)NC(=O)c1ccccc1 | -7.2
5 | CC(=O)c1cccs1 | -20.1
6 | OC(CBr)CCBr (stereo not given) | 3.45
7 | Oc1cccc(CNC2CCCCC2)c1 | 10.2
8 | COc1cc(C(=O)O)c(O)c(C(C)(C)C)c1 | -2.45
9 | Cn1c(=O)c2[nH]c(CCCCC(=O)O)nc2n(C)c1=O | -20.9
10 | COc1cccc(N=CNc2cccc(OC)c2)c1 | 8.55
11 | O=S1(=O)c2ccccc2Oc2ccccc21 | 16.6
12 | CSc1nc2[nH]ncc2c(=O)[nH]1 | -40.6
13 | CC(O)C(F)(F)C(F)(F)C(F)(F)F (stereo not given) | -2.1
14 | CC(=O)N(C)N=Nc1ccc(C)cc1 | 4
15 | C=CCC(O)C=C (stereo not given) | -0.8
16 | Nc1ccc(F)cc1F | -27.1
17 | COc1ccc2c(ccc[n+]2C)c1 | 19.2
18 | O=C1CSc2ccccc2N1 | -12.7
19 | CC1CCC(C(C)(C)[N+](C)(C)C)CC1 (stereo not given) | 10.6
20 | C=C(C)COc1ccc(C(C)(C)C)cc1 | 8.1

Row | Compound | growth inhibition [%]
21 | O=c1n(CC2CO2)c(=O)n(CC2CO2)n1CC1CO1 (stereo not given) | 8.35
22 | C=CCc1cc(OC)c(O)c(OC)c1 | -7.55
23 | CCOc1ccccc1NC(=O)CCl | -5.2
24 | O=C1C=Cc2ccccc2/C1=C/c1[nH]c(=O)[nH]c1O | 3.2
25 | NC(=O)c1cc2c3ccccc3ccn2c1-c1ccccc1 | 62.6
26 | COC(=O)c1cccc([N+](=O)[O-])c1 | -31.3
27 | C=C1C(=O)C2CCN1CC2 | 2.95
28 | O=C(OCC1CCCO1)c1ccc([N+](=O)[O-])cc1 (stereo not given) | 9.7
29 | CCC(=O)Oc1ccc2ccccc2c1 | 14.8
30 | CCOC(OCC)C(=O)c1ccccc1 | 9.2
31 | CC(C)C(C)(C)C(=O)C(C)(C)C(C)(C)C | -35.5
32 | CCN(C(=O)Nc1ccccc1Cl)c1ccccc1 | 2.95
33 | Cc1cc(=O)n(Nc2ccccc2)c(O)c1C#N | 2.65
34 | O=S(=O)(c1ccc(NC(=S)NCc2cccnc2)cc1)N1CCCCC1 | 1.8
35 | OC1Cc2ccccc2C1 | -31.8
36 | Cc1ccc(OC(=O)c2ccccc2)cc1 | -6.75
37 | CC1=CC(=Nc2ccc(N(C)C)cc2)C=C(C)C1=O | -38.1
38 | CCOC(=O)CNC | -4.5
39 | Nc1ccccc1SC1CC(=O)N(c2ccc(Cl)c(Cl)c2)C1=O (stereo not given) | -15.9
40 | ClCC(Cl)[C@@H]1CC2C=CC1C2 (stereo not given in full) | 15.6
